Each compound was assayed on PIM2. Details: concentration: 1 μM, replicates: in singlicate; n = 1.
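Also: KINOMEscan kinase panel screen.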

Compound	%Inh
COc1ccc(NC(=O)c2ccoc2)cc1-c1ccc(C(=O)NCC2CC2)cc1 [GW810437]	12%
COc1cccc(CC(=O)N2CCc3cc(-c4cn(C)c5ncnc(N)c45)ccc32)c1 [GSK2608899]	0%
CN1CCN(Cc2ccc(NC(=O)Nc3ccc(N(C)c4ccnc(Nc5ccc(CS(C)(=O)=O)cc5)n4)cc3)cc2)CC1.Cl [GW827654]	0%
c1ccc(Oc2ccc(Nc3ccnc4cc(-c5ccc(CN6CCCCC6)o5)ccc34)cc2)nc1 [GW567143]	0%
CN(c1ccc(F)c(NC(=O)c2cccc(OC(C)(C)C#N)c2Cl)c1)c1ccc2nc(NC(=O)C3CC3)sc2n1	14%
CCOc1nccc(-c2c(-c3ccc(F)cc3)ncn2C2CCNCC2)n1 [SB-249175]	3%
CN(C)CCNS(=O)(=O)c1ccc(-c2ccnc3[nH]ccc23)cc1 [GSK977620]	0%
CC(C)(C)c1ccc(C(=O)Nc2cn3cc(-n4ccnc4)ccc3n2)cc1	0%
Cn1cc(-c2ccc3c(c2)CCN3C(=O)Cc2cc(F)cc(F)c2F)c2c(N)ncnc21 [GSK2634140]	0%
O=C(Nc1n[nH]c2nc(-c3ccccc3)ccc12)C1CC1 [SB-708999]	16%
O=C(Nc1n[nH]c2nc(-c3cccc(O)c3)ccc12)C1CC1 [SB-711805]	81%
CN(C)CCOc1ccc(-c2cc(-c3ccc(Cl)c(O)c3)c(-c3ccncc3)[nH]2)cc1.Cl.Cl [SB-684387]	0%
Cc1cc(-c2c(-c3ccc(F)cc3)ncn2CCCN2CCOCC2)nc(N)n1 [SB-222517]	26%
CC(C)NCC(Cc1ccccc1)NC(=O)c1cc(Br)c(-c2ccnc3[nH]ccc23)s1.Cl.Cl (centres unmarked) [GSK1383281]	0%
CNc1nccc(-c2ccc3c(N)n[nH]c3c2)n1 [GSK2206003]	0%
O=C(Nc1n[nH]c2nc(-c3ccccc3O)ccc12)C1CC1 [SB-711880]	0%
O=C1NC(=O)C(c2ccccc2Cl)=C1Nc1cccc(Cl)c1 [SB-342409]	0%
Cc1nn2c(=O)cc(N3CCO[C@H](C)C3)nc2n1Cc1cccc(Cl)c1Cl [GSK2373693]	0%
CCNc1nccc(-c2c(-c3ccc(F)cc3)ncn2C2CCN(C)CC2)n1	4%
COC(=O)Nc1nc2ccc(Oc3ccc(CC(=O)Nc4cc(C(F)(F)F)ccc4F)cc3)cc2[nH]1 [GW680903]	0%
N#Cc1cnc2cc(-c3cnc(CNCCN4CCOCC4)s3)ccc2c1Nc1ccc(Oc2ccccc2)cc1 [GW664114]	0%
COc1cccc(C2=C(Nc3cccc(O)c3)C(=O)NC2=O)c1 [SB-390771]	0%
O=C(Nc1n[nH]c2cc(-c3cccs3)ccc12)C1CC1 [SB-731284]	0%
Cc1ccc(O)cc1Nc1ccnc2ccc(C(C)(C)C)cc12 [GW856805]	5%
Nc1cccc(-c2ccc3c(N)n[nH]c3c2)c1 [GSK2193613]	0%
Fc1cc(Cl)ccc1Nc1ccnc2cc(-c3ccc(CN4CCOCC4)o3)ccc12 [GW560109]	0%
Nc1ncc(-c2ccc3nccc(-c4ccncc4)c3c2)cc1S(=O)(=O)N1CCCCC1 [GSK1693850]	0%
Nc1ncnc2scc(-c3ccc(NC(=O)Cc4cc(F)ccc4F)cc3)c12.O=C(O)C(F)(F)F [SB-731254-M]	0%

What follows are compounds tested on PIM3. Details: concentration: 1 μM, replicates: in singlicate; n = 1.

Compound	%Inh
Cl.Cl.NC(CNC(=O)c1cc(Br)c(-c2ccnc3[nH]ccc23)s1)c1ccccc1 (centres unmarked) [GSK1322949]	34%
Cl.Cl.NCC(NC(=O)c1cc(-c2cccnc2)c(-c2ccnc3[nH]ccc23)s1)c1ccccc1 (centres unmarked) [GSK1323434]	0%
CC(C)c1nc(-c2ccc(F)c(NS(=O)(=O)c3c(F)cccc3F)c2)c(-c2ccnc(Nc3ccc(N4CCOCC4)nc3)n2)s1 [GSK1804250]	0%
CC(=O)Nc1cn2nc(Oc3cccc(NC(=O)c4cccc(C(F)(F)F)c4)c3)ccc2n1	0%
COc1cc(Nc2nccc(N3CCC(NS(=O)(=O)c4ccc(NC(C)=O)cc4)CC3)n2)cc(OC)c1OC [GSK1379825]	0%
Cn1cc(-c2cnc(N)c3c(-c4ccc5c(c4)CCN5C(=O)Cc4ccccc4)csc23)cn1 [GSK2593074]	1%
Cc1ccc(NC(=O)c2ccnc(N3CCCCC3)c2)cc1-c1ccc(C(=O)NCC2CC2)cc1 [GW775610]	0%
CCn1cnc2c(NCc3ccccc3)ncnc21 [SKF-96418]	0%
Cc1ccc(NC(=O)c2cccc(N3CCCCC3)c2)cc1-c1ccc(C(=O)NCC2CC2)cc1 [GSK1917008]	0%
COc1ccc(NC(=O)c2ccoc2)cc1-c1ccc(C(=O)NCC2CC2)cc1 [GW810437]	0%
COc1cccc(CC(=O)N2CCc3cc(-c4cn(C)c5ncnc(N)c45)ccc32)c1 [GSK2608899]	2%
CN1CCN(Cc2ccc(NC(=O)Nc3ccc(N(C)c4ccnc(Nc5ccc(CS(C)(=O)=O)cc5)n4)cc3)cc2)CC1.Cl [GW827654]	45%
c1ccc(Oc2ccc(Nc3ccnc4cc(-c5ccc(CN6CCCCC6)o5)ccc34)cc2)nc1 [GW567143]	0%
CN(c1ccc(F)c(NC(=O)c2cccc(OC(C)(C)C#N)c2Cl)c1)c1ccc2nc(NC(=O)C3CC3)sc2n1	6%
CCOc1nccc(-c2c(-c3ccc(F)cc3)ncn2C2CCNCC2)n1 [SB-249175]	5%
CN(C)CCNS(=O)(=O)c1ccc(-c2ccnc3[nH]ccc23)cc1 [GSK977620]	0%
CC(C)(C)c1ccc(C(=O)Nc2cn3cc(-n4ccnc4)ccc3n2)cc1	0%
Cn1cc(-c2ccc3c(c2)CCN3C(=O)Cc2cc(F)cc(F)c2F)c2c(N)ncnc21 [GSK2634140]	0%
O=C(Nc1n[nH]c2nc(-c3ccccc3)ccc12)C1CC1 [SB-708999]	0%

Compound	%Inh
O=C(Nc1n[nH]c2nc(-c3cccc(O)c3)ccc12)C1CC1 [SB-711805]	10%
CN(C)CCOc1ccc(-c2cc(-c3ccc(Cl)c(O)c3)c(-c3ccncc3)[nH]2)cc1.Cl.Cl [SB-684387]	13%
Cc1cc(-c2c(-c3ccc(F)cc3)ncn2CCCN2CCOCC2)nc(N)n1 [SB-222517]	15%
CC(C)NCC(Cc1ccccc1)NC(=O)c1cc(Br)c(-c2ccnc3[nH]ccc23)s1.Cl.Cl (centres unmarked) [GSK1383281]	0%
CNc1nccc(-c2ccc3c(N)n[nH]c3c2)n1 [GSK2206003]	13%
O=C(Nc1n[nH]c2nc(-c3ccccc3O)ccc12)C1CC1 [SB-711880]	0%
O=C1NC(=O)C(c2ccccc2Cl)=C1Nc1cccc(Cl)c1 [SB-342409]	0%
Cc1nn2c(=O)cc(N3CCO[C@H](C)C3)nc2n1Cc1cccc(Cl)c1Cl [GSK2373693]	0%
CCNc1nccc(-c2c(-c3ccc(F)cc3)ncn2C2CCN(C)CC2)n1	30%
COC(=O)Nc1nc2ccc(Oc3ccc(CC(=O)Nc4cc(C(F)(F)F)ccc4F)cc3)cc2[nH]1 [GW680903]	0%
N#Cc1cnc2cc(-c3cnc(CNCCN4CCOCC4)s3)ccc2c1Nc1ccc(Oc2ccccc2)cc1 [GW664114]	8%
COc1cccc(C2=C(Nc3cccc(O)c3)C(=O)NC2=O)c1 [SB-390771]	0%
O=C(Nc1n[nH]c2cc(-c3cccs3)ccc12)C1CC1 [SB-731284]	0%
Cc1ccc(O)cc1Nc1ccnc2ccc(C(C)(C)C)cc12 [GW856805]	18%
Nc1cccc(-c2ccc3c(N)n[nH]c3c2)c1 [GSK2193613]	0%
Fc1cc(Cl)ccc1Nc1ccnc2cc(-c3ccc(CN4CCOCC4)o3)ccc12 [GW560109]	0%
Nc1ncc(-c2ccc3nccc(-c4ccncc4)c3c2)cc1S(=O)(=O)N1CCCCC1 [GSK1693850]	0%
Nc1ncnc2scc(-c3ccc(NC(=O)Cc4cc(F)ccc4F)cc3)c12.O=C(O)C(F)(F)F [SB-731254-M]	19%
